Screening results from PubChem BioAssay.
HTR5A ag = activates human HTR5A in OPRM1-OPRD1 agonist counter-screen; P47898; HTR5A agonist assay, luminescence, cell-based; activation, % at 9.3 µM; hit rate 0.61% among 340,000; in the data active means activation mostly above about 9.5%, no sharp cut-off; inactive means mostly below about 7.6%
HTR5A inv ag = counter-screen for OPRM1-OPRD1 inverse agonists: human HTR5A inverse agonism | P47898 | HTR5A cell line, luminescence | inhibition, % at 9.3 µM | hit rate 0.083% among 340,000; in the data active means inhibition mostly above about 23%, no sharp cut-off; inactive means mostly below about 18%
OPRM1-OPRD1 inv = inverse agonists of human mu-delta opioid receptor heterodimerization; P35372+P41143; cell-based MOR-DOR heterodimer luminescence, inverse agonism; inhibition, % at 9.3 µM; hit rate 0.21% among 340,000; in the data active means inhibition above about 22%, passing the limit was not always enough
OPRM1-OPRD1 ag = agonists of human mu-delta opioid receptor heterodimerization; cells, OPRM1-OPRD1 heterodimerization, luminescence; P35372+P41143; hit rate 0.3% among 340,000; activation, % at 9.3 µM; AID 504326; in the data active means activation above about 18%
Each line names hits and unclear results; the compound was inactive in the other large screens. This is a sample that favours compounds with a hit; in the whole collection about 1.1% have one here.

CCCCCOC(=O)C1=C(C)NC(=O)NC1c1ccccc1 (centres undefined)	none
COc1cc(OC)cc(C(=O)NCC(=O)NCC(c2ccco2)N2CCCCC2)c1 (centres undefined)	none
COc1ccccc1/C=C1\SC(=S)N(CCC(=O)NCCc2ccc(O)cc2)C1=O	none
Cc1ccc2nc(CCl)[n+]([O-])c(-c3ccccc3)c2c1	none
O=C(CCc1ccccc1)NC(c1cccs1)c1cc(Cl)c2cccnc2c1O (centres undefined)	HTR5A ag 12.9
CCn1c(CCC(N)=O)nnc1SCC(=O)Nc1cccc(S(=O)(=O)N2CCCC2)c1	none
Cc1cccc(-c2noc(CCCC(=O)N3CCOCC3)n2)c1	HTR5A ag 9.8
O=S(=O)(c1ccccc1)N1CCN(C(=S)NC2CCCC2)CC1	none
O=C(Nc1cccc2ncccc12)c1ccco1	none
COc1ccc(OC)c(-c2cc(C3CCN(c4cc(Cl)nc(N)n4)CC3)[nH]n2)c1	HTR5A ag 10.4
Cc1ccc(S(=O)(=O)NN=C2C3CC4CC(C3)CC2C4)cc1[N+](=O)[O-]	none
C=C1C(=O)C23CCC4C(C)(C(=O)OC)CCCC4(C)C2CCC1(O)C3 (centres undefined)	none
O=C(N/N=C\c1c(O)ccc2ccccc12)c1ccc(O)cc1	none
CCC(C)NC(=O)c1cc(-c2ccc(OC)cc2)on1 (centres undefined)	none
CCc1nnc(SCC(=O)NC2CCCC2)nc1CC	HTR5A ag 9.8
COc1ccc2[nH]cc(CCNC(=O)c3ccc4ccccc4n3)c2c1	HTR5A ag 14
Cc1nn(-c2ccccc2)c(Cl)c1CN(C(=O)CCl)c1cccc2ccccc12	HTR5A ag 40, OPRM1-OPRD1 ag 52
CC(=O)N(Cc1c(C)nn(-c2ccccc2)c1Cl)c1ccc(Cl)cc1	none
COc1ccc(-c2sc3ccc(N4CCOCC4)cc3c2C#CC2(O)CCCCC2)cc1	HTR5A ag 13
Nc1ccc2nn(-c3ccccc3)nc2c1	HTR5A ag 11.5
Cc1ccc(NC(=S)NCCO)c(C)c1	HTR5A ag 12
O=C(c1ccccc1F)N1C(=O)c2cccc3cccc1c23	HTR5A ag 12
O=S(=O)(NN=C1CCCCC1)c1ccccc1	none
O=S(=O)(NN=C1CCCCCC1)c1ccccc1	HTR5A ag 13
O=C(NC(=S)Nc1ccc(O)cc1)c1ccccc1Cl	none
COc1ccc(C)cc1NC(=O)NNC(=O)C1CCC(C(C)(C)C)CC1 (centres undefined)	HTR5A ag 13
O=C(O)CCCCCCCCCCP(=O)(c1ccccc1)c1ccccc1	none
COc1ccc(C(=O)O/N=C(\N)Cc2ccc(Cl)c(Cl)c2)cc1OC	HTR5A ag 42.0, OPRM1-OPRD1 ag 22.2
O=c1c(Cc2ccc(F)cc2)c(O)ccn1Cc1ccc(F)cc1	none
O=C(CNc1ccc(Br)cc1)c1ccccc1	none
CN1CCN(C(=O)c2cc(COc3ccccc3)on2)[C@@H](c2ccccc2)C1	HTR5A ag 9.5
Cc1ccc(Cn2nnc3c(=O)[nH]c(C4CCN(S(=O)(=O)c5ccc(C)cc5)CC4)nc32)cc1	none
CCOC(=O)c1c(NC(=O)C2=COCCO2)sc2c1CCN(C(=O)OC)C2	none
Cc1ccc2nc(/C(C#N)=C\c3ccc([N+](=O)[O-])o3)[nH]c2c1	HTR5A ag 105, OPRM1-OPRD1 ag 575
Cc1nnc(NC(=O)c2nc(S(=O)(=O)Cc3ccccc3)ncc2Cl)s1	HTR5A ag 10
N#Cc1nc(Nc2cc(F)cc(F)c2)c2ncn(CC(F)F)c2n1	none
O=C1c2ccccc2N(Cc2ccc(Cl)cc2)C2=NCCN12	HTR5A ag 10.7
CC(C)(C)Cc1nnc(NC(=O)c2ccco2)s1	none
COc1ccc(NC(=O)Nc2cccc3c2O[C@H](CN(C)Cc2ccc(-c4ccccc4)cc2)[C@@H](C)CN([C@H](C)CO)C3=O)cc1	none
COc1cc2c(cc1OC)C(c1ccc(OC)c(OC)c1OC)CC(=O)N2 (centres undefined)	HTR5A ag 10.0
CC(=O)NCCNC(=O)c1ccc(Cn2c(=O)[nH]c3ccsc3c2=O)cc1	none
O=C(CSc1ncn[nH]1)Nc1ccc2c(c1)CCC2	HTR5A ag 12.0
